The target in assay [1] is Progesterone receptor (Homo sapiens) (UniProt P06401). Kind of assay: qHTS assay to identify small molecule agonists of the progesterone receptor (PR) signaling pathway (AID 1346784; calls by dose curve; further: nearly all actives have a fitted effect of over 30% in size). In a few lines:
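Reporter assay, GripTite PR-UAS-bla HEK 293T cells: 16 hr exposure to DMSO-dissolved compounds at 37C, 5% CO2, in steroid-depleted (2% charcoal-stripped FBS) medium; beta-lactamase measured by FRET fluorescence.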
(In general: qHTS replaces the single test concentration by a dilution series.)

Assay [2] shares this target. Kind of assay: qHTS assay to identify small molecule antagonists of the progesterone receptor (PR) signaling pathway (AID 1346795; active means well fitted inhibition curve with a large enough effect in the signal ratio in the repeat runs, not every such curve was filed as active; the % refers to the signal ratio). In a few lines:
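Stimulus R5020 at 1 nM final; cells HEK293T PR-UAS-bla; medium with 2% charcoal-stripped FBS; compound exposure 16 hr at 37C, 5% CO2; detection by FRET beta-lactamase substrate, 2 hr, room temperature.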

A short description of assay [3]: qHTS assay to identify small molecule antagonists of the progesterone receptor (PR) signaling pathway - cell viability counter screen (AID 1346798). Further: series mostly up to about 92 µM; nearly all actives have a fitted effect of over 50% in size. Put shortly: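 In the same plates used for the beta-lactamase readout, cell viability of compound- and R5020-treated PR-UAS-bla HEK293T cells (16 hr, 37C) was assessed by CellTiter-Glo luminescence.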
Assay [4] is described as follows: qHTS assay to identify small molecule agonists of the progesterone receptor (PR) signaling pathway - cell viability counter screen (AID 1346799; calls by dose curve; further: nearly all actives have a fitted effect of over 45% in size). In a few lines: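 Multiplexed viability read: CellTiter-Glo luminescence, 30 min RT, following LiveBLAzer FRET measurement on PR-UAS-bla HEK293T cells exposed to compounds 16 hr.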
The nature of assay [5]: qHTS assay to identify small molecule antagonists of the TGF-beta/Smad signaling pathway - cell viability counter screen (AID 1346824). Further: nearly all actives have a fitted effect of over 50% in size. Put shortly: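 SBE-bla HEK 293T cells were plated overnight at 37 C, then given compounds in DMSO plus TGF-beta1 (added as 0.25 ng/mL solution) for 5 hr. After the bla read, CellTiter-Glo was added to the same wells and luminescence read after 30 min at room temperature.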

The nature of assay [6]: qHTS assay to identify small molecule agonists of the TGF-beta/Smad signaling pathway - cell viability counter screen (AID 1346829). Further: top concentration of the series differs between compounds; nearly all actives have a fitted effect of over 45% in size. Put shortly:
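In parallel with the Smad reporter read, viability of HEK 293T cells stably carrying SBE-bla is quantified by ATP luminescence following 5 hr compound treatment.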

A short description of assay [7]: qHTS assay to identify small molecule agonists of the TGF-beta/Smad signaling pathway (AID 1346859; active means well fitted activation curve with a large enough effect in the signal ratio in the repeat runs, not every such curve was filed as active; the % refers to the signal ratio; further: series mostly up to about 77 µM). In a few lines:
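Screening used HEK 293T SBE-bla cells at 4,000/well. Test agents: 5 hr, 37 C. Detection: FRET substrate, 2 hr RT, then excitation 405 nm with emissions at 460 and 530 nm.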

Assay [8] deals with Thyrotropin-releasing hormone receptor (Homo sapiens) (UniProt P34981). In words: qHTS assay to identify small molecule antagonists of the thyrotropin-releasing hormone receptor (TRHR) signaling pathway (AID 1346877; active means well fitted inhibition curve with a large enough effect in the repeat runs, not every such curve was filed as active; further: series mostly up to about 51 µM). Put shortly:
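Overnight-plated (18 h, 37 °C) HEK293 cells expressing TRHR were dye-loaded 2 h, treated with compound, then stimulated with TRH at 1 nM final. Fluorescence intensity was captured every second for 3 min.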

The target is the same in assay [9]. In words: qHTS assay to identify small molecule agonists of the thyrotropin-releasing hormone receptor (TRHR) signaling pathway (AID 1346891; calls by dose curve; further: series mostly up to about 58 µM). In a few lines:
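Readout was intracellular calcium fluorescence in TRHR-Hek293 cells. Cells were incubated 18 h, dye-loaded 2 h at 37 °C, and treated with compound in agonist mode.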

The nature of assay [10]: Human pregnane X receptor (PXR) small molecule agonists, qHTS cell viability counter screen (AID 1346977). Further: nearly all actives have a fitted effect of over 50% in size. Put shortly:
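In each well, the PXR reporter HepG2 line was checked for viability: CellTiter-Fluor reagent added 23hr post-dosing, fluorescence read after 1hr incubation at 37C.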

Assay [11] in a line: Caspase-3/7 induction in HepG2 cells by small molecules, qHTS assay (AID 1346978). Further: nearly all actives have a fitted effect of over 15% in size. In a few lines:
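Wild-type HepG2 cells (2,000/well) were settled 5 h at 37 C, 5% CO2, then exposed to compounds in DMSO for 17 h. Caspase-3/7 activity was read by luminescence 30 min after adding Caspase-Glo 3/7 reagent at room temperature.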

Assay [12] in a line: Caspase-3/7 induction in CHO-K1 cells by small molecules, qHTS cell viability counter screen (AID 1346979). Further: nearly all actives have a fitted effect of over 35% in size. Put shortly: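 Following a 5hr settling period, CHO-K1 cells at 1,500 per well received DMSO-dissolved compounds. Cell viability was quantified 16hr later by CellTiter-Fluor fluorescence, measured after 1hr with reagent at 37C.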
Assay [13] in a line: Caspase-3/7 induction in CHO-K1 cells by small molecules, qHTS assay (AID 1346980). Further: nearly all actives have a fitted effect of over 15% in size. Put shortly: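 Wild-type cells were seeded at 1,500 per well and settled 5 hr at 37 C, 5% CO2, then exposed to DMSO-dissolved compounds for 17 hr. Caspase-Glo 3/7 reagent was added, and luminescence was read after 30min at room temperature.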
Assay [14] can be described thus: Caspase-3/7 induction in HepG2 cells by small molecules, qHTS cell viability counter screen (AID 1346981). Further: series mostly up to about 92 µM; nearly all actives have a fitted effect of over 30% in size. Put shortly: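 Treatment of HepG2 cells with DMSO-delivered compounds ran 16 hr at 37 C following a 5-hr pre-incubation of 2,000 cells/well. CellTiter-Fluor fluorescence, read after 1 hr, served as the viability measure in a qHTS format.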
Assay [15] concerns the target Nuclear receptor subfamily 1 group I member 2 (Homo sapiens) (UniProt O75469). Kind of assay: Human pregnane X receptor (PXR) small molecule agonists, qHTS assay (AID 1346982). Further: nearly all actives have a fitted effect of over 35% in size. Further: potency means the concentration at half of the fitted maximal effect. In a few lines:
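Stable HepG2 line reporting PXR-mediated CYP3A4 expression via luciferase. Treatment: 24 hr with compounds in DMSO at 37 C. Detection: ONE-Glo luminescence.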

The target of assay [16] is Nuclear receptor subfamily 1 group I member 2 (Rattus norvegicus) (UniProt Q9R1A7). In words: Rat pregnane X receptor (rPXR) activation by small molecules, qHTS assay (AID 1346983). Further: nearly all actives have a fitted effect of over 20% in size. The settings on record: rPXR luciferase reporter cells, One-Glo luminescence, 24 h; stronger effect = higher value. Put shortly:
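Cell-based rPXR luciferase reporter assay, 2,000 cells per well, rested 5hr at 37 C before compound addition in DMSO, then 24 hr at 37 C. One-Glo reagent was added and luminescence read after 30 min at room temperature.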

Assay [17] concerns the target Nuclear receptor subfamily 1 group I member 2 (Homo sapiens) (UniProt O75469). In words: CYP3A4 induction through human pregnane X receptor (PXR) by small molecules, qHTS assay (AID 1346984). Further: nearly all actives have a fitted effect of over 40% in size. In a few lines: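 After 24 h at 37C with compound, DPX-2 cells (HepG2, co-transfected PXR response element and CYP3A4 promoter-luciferase) got 3uM final P450-Glo Luciferin-IPA for 3 h; One-Glo luminescence followed.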

For assay [18] the target is unchanged. In words: Human pregnane X receptor (PXR) activation by small molecules, qHTS assay (AID 1346985). Further: nearly all actives have a fitted effect of over 40% in size. In a few lines: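 DPX-2 cells (HepG2 co-transfected with a PXR response element and a CYP3A4-promoter luciferase construct) were seeded at 2,000 per well, rested 5 hr at 37C, then exposed to DMSO-dissolved compounds for 24 hr. Activation was read as luciferase luminescence.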

Assay [19] concerns the target Cytochrome P450 2C19 (Homo sapiens) (UniProt P33261). Kind of assay: Cytochrome P450 Family 2 Subfamily C Member 19 (CYP2C19) small molecule antagonists: luciferase reporter qHTS assay (AID 1671197). Further: nearly all actives have a fitted effect of over 65% in size. Further: potency means the concentration at half of the fitted maximal effect. On activity change, negative = inhibition: series mostly up to about 120 µM. In a few lines:
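Compounds were tested on CYP2C19 activity via proluciferin conversion to luciferin. The 37C, 1 h reaction followed NADPH addition; detection reagent stopped it.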

Assay [20] concerns the target Cytochrome P450 2D6 (Homo sapiens) (UniProt P10635). In words: Cytochrome P450 Family 2 Subfamily D Member 6 (CYP2D6) small molecule antagonists: luciferase reporter qHTS assay (AID 1671196). Further: series mostly up to about 120 µM; nearly all actives have a fitted effect of over 50% in size. In a few lines:
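Chemicals tested for interference with CYP2D6 activity; proluciferin substrate, NADPH regeneration, 1 h at room temperature, luminescent detection.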
Background: Reporter assays use an easily measured gene product as a stand-in for the process of interest.

Each structure is given as a SMILES string. Values without a mark were called inactive. Results filed as inconclusive are left out. Calls of active or inactive are those of the source. Unless noted, the call rests on the fitted dose curve; in most records, active means well fitted curve in the direction sought with a large enough effect in the repeat runs; inconclusive means weak or mixed curves; inactive means no such curve, though single readings can be large; an effect the other way counts as inactive or inconclusive.
On the % scale 0 is the no-effect control and ±100 the full control effect.

Nuclear receptor subfamily 1 group I member 2 (Rattus norvegicus), sequence (Q9R1A7 whole entry, looked up): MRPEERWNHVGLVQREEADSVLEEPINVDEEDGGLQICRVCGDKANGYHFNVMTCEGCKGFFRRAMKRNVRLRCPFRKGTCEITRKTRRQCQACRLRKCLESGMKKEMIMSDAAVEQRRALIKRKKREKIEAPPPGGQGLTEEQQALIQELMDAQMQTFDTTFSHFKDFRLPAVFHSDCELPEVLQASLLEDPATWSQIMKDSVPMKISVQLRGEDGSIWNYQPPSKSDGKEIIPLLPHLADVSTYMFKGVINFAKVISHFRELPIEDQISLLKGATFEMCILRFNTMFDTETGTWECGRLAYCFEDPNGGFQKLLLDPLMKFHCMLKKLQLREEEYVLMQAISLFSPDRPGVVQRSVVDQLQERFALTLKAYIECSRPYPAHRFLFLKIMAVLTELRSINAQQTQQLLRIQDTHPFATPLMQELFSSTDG
Cytochrome P450 2C19 (Homo sapiens), sequence (P33261 whole entry, looked up): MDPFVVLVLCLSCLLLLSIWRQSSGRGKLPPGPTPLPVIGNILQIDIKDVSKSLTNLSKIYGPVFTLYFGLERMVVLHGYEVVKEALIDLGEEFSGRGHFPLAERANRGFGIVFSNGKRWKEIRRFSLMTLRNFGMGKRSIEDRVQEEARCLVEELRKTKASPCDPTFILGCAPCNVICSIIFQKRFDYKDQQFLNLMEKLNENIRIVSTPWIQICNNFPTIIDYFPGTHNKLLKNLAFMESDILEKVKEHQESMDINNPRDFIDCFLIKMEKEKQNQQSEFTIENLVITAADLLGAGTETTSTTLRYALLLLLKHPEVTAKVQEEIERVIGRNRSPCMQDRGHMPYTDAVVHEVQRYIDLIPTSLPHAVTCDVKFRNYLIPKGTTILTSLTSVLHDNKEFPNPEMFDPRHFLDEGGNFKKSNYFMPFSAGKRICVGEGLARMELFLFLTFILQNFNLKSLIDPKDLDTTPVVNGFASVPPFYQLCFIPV
Progesterone receptor (Homo sapiens), sequence (P06401 whole entry, looked up): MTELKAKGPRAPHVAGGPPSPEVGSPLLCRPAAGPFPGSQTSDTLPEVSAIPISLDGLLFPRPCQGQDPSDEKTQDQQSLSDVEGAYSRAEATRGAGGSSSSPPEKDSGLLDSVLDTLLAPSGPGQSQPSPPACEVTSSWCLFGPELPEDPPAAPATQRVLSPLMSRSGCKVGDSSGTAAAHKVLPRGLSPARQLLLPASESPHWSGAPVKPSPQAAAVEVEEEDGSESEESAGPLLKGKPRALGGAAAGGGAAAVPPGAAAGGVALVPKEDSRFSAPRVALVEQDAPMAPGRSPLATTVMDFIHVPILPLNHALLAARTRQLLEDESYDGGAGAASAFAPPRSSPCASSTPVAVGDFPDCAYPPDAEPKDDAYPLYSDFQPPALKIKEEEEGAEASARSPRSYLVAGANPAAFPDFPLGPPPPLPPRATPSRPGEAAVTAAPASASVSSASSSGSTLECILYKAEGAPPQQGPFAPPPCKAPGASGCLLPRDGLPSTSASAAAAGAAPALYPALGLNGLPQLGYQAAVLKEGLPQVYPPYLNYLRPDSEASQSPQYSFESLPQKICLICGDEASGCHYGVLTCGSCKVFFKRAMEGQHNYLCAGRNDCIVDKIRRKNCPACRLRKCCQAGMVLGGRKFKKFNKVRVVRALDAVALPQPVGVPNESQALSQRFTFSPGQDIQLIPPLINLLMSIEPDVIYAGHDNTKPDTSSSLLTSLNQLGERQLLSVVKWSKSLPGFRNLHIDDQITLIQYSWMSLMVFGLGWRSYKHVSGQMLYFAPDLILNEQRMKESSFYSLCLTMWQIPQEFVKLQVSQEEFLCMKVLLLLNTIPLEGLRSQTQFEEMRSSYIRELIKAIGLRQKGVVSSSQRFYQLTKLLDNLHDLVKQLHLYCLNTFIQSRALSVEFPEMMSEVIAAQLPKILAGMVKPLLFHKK
Nuclear receptor subfamily 1 group I member 2 (Homo sapiens), sequence (O75469 whole entry, looked up): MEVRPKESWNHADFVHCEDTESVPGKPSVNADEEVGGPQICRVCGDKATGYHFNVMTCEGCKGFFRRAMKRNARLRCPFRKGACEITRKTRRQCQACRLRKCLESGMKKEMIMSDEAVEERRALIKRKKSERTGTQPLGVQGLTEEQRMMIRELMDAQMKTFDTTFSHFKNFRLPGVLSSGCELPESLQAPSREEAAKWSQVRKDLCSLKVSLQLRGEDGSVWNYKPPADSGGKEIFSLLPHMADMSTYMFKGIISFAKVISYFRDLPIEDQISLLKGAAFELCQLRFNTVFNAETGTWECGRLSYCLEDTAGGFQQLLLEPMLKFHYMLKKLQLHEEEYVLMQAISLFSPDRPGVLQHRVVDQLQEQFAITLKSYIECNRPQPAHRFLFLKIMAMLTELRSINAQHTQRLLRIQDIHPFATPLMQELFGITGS
Thyrotropin-releasing hormone receptor (Homo sapiens), sequence (P34981 whole entry, looked up): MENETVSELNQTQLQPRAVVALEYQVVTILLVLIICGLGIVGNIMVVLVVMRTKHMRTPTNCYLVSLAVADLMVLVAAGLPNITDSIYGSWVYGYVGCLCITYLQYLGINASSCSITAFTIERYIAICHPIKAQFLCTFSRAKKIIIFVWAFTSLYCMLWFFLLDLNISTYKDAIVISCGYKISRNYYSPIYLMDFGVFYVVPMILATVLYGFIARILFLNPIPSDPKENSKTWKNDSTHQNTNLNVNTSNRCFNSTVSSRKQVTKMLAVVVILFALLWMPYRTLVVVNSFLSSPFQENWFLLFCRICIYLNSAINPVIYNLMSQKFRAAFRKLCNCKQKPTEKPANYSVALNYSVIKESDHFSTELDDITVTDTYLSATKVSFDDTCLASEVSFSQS
Cytochrome P450 2D6 (Homo sapiens), sequence (P10635 whole entry, looked up): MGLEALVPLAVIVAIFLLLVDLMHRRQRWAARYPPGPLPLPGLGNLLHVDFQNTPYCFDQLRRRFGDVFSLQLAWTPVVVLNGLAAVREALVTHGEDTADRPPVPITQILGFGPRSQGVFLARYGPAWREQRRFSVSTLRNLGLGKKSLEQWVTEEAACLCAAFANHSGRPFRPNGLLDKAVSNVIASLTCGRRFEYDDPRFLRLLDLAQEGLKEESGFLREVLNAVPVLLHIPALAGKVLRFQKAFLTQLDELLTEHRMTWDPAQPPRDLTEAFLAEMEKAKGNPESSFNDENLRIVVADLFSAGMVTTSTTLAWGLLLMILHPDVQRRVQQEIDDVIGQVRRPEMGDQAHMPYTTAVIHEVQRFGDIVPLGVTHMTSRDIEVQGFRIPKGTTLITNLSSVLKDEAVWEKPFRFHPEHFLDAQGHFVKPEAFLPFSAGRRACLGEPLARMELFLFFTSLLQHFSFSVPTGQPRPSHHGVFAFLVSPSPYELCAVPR

Consider `Nc1ncnc(Nc2ccccc2)n1`, for which the Potency result in [1], in assay [2], in assay [3], in assay [4], in assay [10] and in [11] was “inactive” in each case. The Potency entry in assay [12], in [14], in assay [15], in assay [17], in assay [18] and in assay [19] was “inactive” throughout. The outcome in assay [5], in assay [6], in [7], in assay [8], in assay [9] and in assay [13] was inactive. Moreover, the max activation in assay [16] was 2.76%.

Turning to `Cc1cccc(C)c1OCC(C)N` (configuration not stated), the Potency result in assay [1], in assay [2], in assay [3], in assay [4], in assay [10] and in [11] was “inactive” each time. The Potency entry in assay [12], in assay [14], in assay [15], in [17], in assay [18] and in assay [19] was “inactive” each time. Further, the call in [5], in [6], in assay [7], in assay [8], in [9] and in [13] was inactive. In [16], the max activation was -1.45%.

With `Nc1cccc(O)c1`, the Potency entry in [1], in assay [2], in [3], in [4], in assay [10] and in assay [11] was “inactive” in each case. Moreover, the Potency entry in assay [12], in [14] and in [15] was “inactive” in each case. The compound was classed as inactive in assay [5], in [6], in assay [7], in [8], in [9] and in assay [13]. Besides, the Potency in assay [19] was 73.1 µM (active).

As to `CCCCCCCCSCC`, the Potency entry in assay [1], in assay [2], in assay [3], in [4], in assay [10] and in [11] was “inactive” in each case. Besides, the Potency result in assay [12], in assay [14], in assay [15], in [20] and in assay [19] was “inactive” each time. Also, the compound was called inactive in [5], in assay [6], in assay [7], in [8], in [9] and in assay [13].

As to `O=C(NCC(O)CO)c1c(I)c(C(=O)NCC(O)CO)c(I)c(N(CCO)C(=O)CO)c1I` (configuration not stated), the Potency entry in assay [1], in assay [2], in [3], in assay [4], in [10] and in assay [11] was “inactive” each time. Further, the Potency result in [12] and in [14] was “inactive” throughout. The call in assay [5], in assay [6], in [7], in assay [8], in [9] and in assay [13] was inactive. The max activation in assay [16] is -4.62%.

Consider `N[C@@H](COP(=O)(O)O)C(=O)O`, for which the figures for the activation in assay [1], in [7] and in [9] were 0.26% [at 19 µM], -0.654% [at 15.8 µM] and -0.175% [at 11.8 µM], respectively. Moreover, the results for the activity change, negative = inhibition in assay [2] and in assay [19] were 6.07% [at 18.9 µM] and 14.8% [at 23.6 µM], respectively. The activity change, negative = cytotoxicity in [3] is -0.532% [at 18.9 µM]; in assay [4] it was 13.8% [at 19 µM]; in assay [6], 0.5% [at 15.8 µM]; in assay [10], 17.9% [at 19 µM]; in assay [12], 4.45% [at 19 µM]; in [14] it was 5.73% [at 19 µM]. In assay [5], the viability change, negative = cytotoxic is -0.3% [at 15.8 µM]. Besides, in [8], the activity, negative = inhibition was -1.81% [at 10.5 µM]. Also, in [11], the caspase activation is 0.675% [at 19 µM]. The caspase-3/7 activation in [13] is 0.116% [at 19 µM]. Moreover, the max activation in assay [16] is -0.35%. The Potency entry in [17] and in [18] was “inactive” each time.

Take `O=C(NCCc1c[nH]c2ccccc12)c1cccnc1`: the Potency result in assay [1], in [2], in [3], in assay [4], in assay [10] and in assay [12] was “inactive” each time. Moreover, the Potency entry in [14], in [17] and in assay [18] was “inactive” each time. Moreover, the result in [5], in assay [6], in [7], in assay [8], in [9] and in assay [13] was inactive. Moreover, the Potency is 26.6 µM (active) in [15] and 7.76 µM (active) in assay [19].

For the compound `CCCCCCCCCC(C)=O`, the Potency entry in assay [1], in assay [2], in [3], in [4], in assay [10] and in assay [11] was “inactive” in each case. Further, the Potency result in assay [12], in assay [14], in assay [15] and in assay [19] was “inactive” in each case. Also, the compound was classed as inactive in [5], in assay [6], in assay [7], in assay [8], in assay [9] and in [13].
